Assay outcomes: PubChem, NMMLSC
This is a sample that favours compounds with a hit; in the whole collection about 1.2% have one here.
RGS16-Gao: modulates binding between human RGS16 and Galphao | bead-based flow cytometry RGS16-Galphao binding, fluorescence; actives lie on both sides | 220,000 compounds, 0.38% hits | binding response (% of control), % at 10 µM | O15492+P09471 | AID 1441;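 note: Galphao activated by GDP with aluminum fluoride before binding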
Target sequence (O15492 whole entry, looked up): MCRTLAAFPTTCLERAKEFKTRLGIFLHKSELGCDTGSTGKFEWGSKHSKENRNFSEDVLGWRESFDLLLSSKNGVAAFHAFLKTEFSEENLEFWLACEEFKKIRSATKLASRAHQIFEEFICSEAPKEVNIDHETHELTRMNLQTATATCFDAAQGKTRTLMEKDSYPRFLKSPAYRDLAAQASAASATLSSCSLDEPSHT
Target sequence (P09471 whole entry, looked up): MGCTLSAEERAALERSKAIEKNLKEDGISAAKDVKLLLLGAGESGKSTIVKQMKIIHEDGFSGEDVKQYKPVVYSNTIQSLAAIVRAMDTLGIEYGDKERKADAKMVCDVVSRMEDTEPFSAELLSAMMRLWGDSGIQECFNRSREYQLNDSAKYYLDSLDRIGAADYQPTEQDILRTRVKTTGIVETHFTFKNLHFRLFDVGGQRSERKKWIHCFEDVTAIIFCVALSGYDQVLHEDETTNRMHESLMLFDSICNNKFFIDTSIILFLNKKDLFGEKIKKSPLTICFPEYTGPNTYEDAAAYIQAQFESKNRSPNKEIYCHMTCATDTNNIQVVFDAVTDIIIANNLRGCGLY
RGS7-Gao reg: human RGS7-Galphao interaction regulation; P09471; Multiplexed bead flow cytometry, RGS7-Galphao binding; actives lie on both sides; binding response (% of control), % at 10 µM; 220,000 compounds, 0.35% hits; AID 1439; in the data active = binding response below about 49% or above about 150%; inconclusive = no clear call, values can overlap the other calls; inactive = in between;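 note: fluorescent Galphao held in activated GDP-AlF4 state binding bead-coupled RGS7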
Target sequence (P09471 whole entry, looked up): as above
RGS4-Gao reg: human RGS4-Galphao interaction regulation; Multiplexed bead flow cytometry, RGS4-Galphao binding; actives lie on both sides; P09471; binding response (% of control), % at 10 µM; AID 1415; 220,000 compounds, 0.33% hits; in the data active = binding response below about 49% or above about 150%; inactive = in between;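 note: fluorescent Galphao activated with aluminum fluoride binding bead-coupled RGS4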
Avidin bead fluor: compound fluoresces at 488/530 nm on avidin beads; compound fluorescence 488/530 nm, flow cytometry; stronger effect = higher value; fluorescence (KMESF) at 10 µM; 220,000 compounds, 0.38% hits; AID 1775; in the data active = fluorescence above about 47
GSH bead fluor: compound fluoresces at 488/530 nm on GSH beads; GSH beads flow cytometry, compound fluorescence 488/530 nm; stronger effect = higher value; fluorescence (KMESF) at 10 µM; 190,000 compounds, 0.25% hits; AID 1776; in the data active = fluorescence above about 89;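 note: glutathione beads carrying GST-tagged Bcl family fusion proteins plus one bare bead set; values are compound well signal with DMSO vehicle wells as background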
RGS8-Gao: human RGS8-Galphao interaction regulation; response (percent of control binding), % at 10 µM; P09471; multiplexed bead flow cytometry, RGS8-Galphao binding; actives lie on both sides; 220,000 compounds, 0.34% hits; in the data active = response below about 60% or above about 140%; inactive = in between;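 note: Galphao activated as the GDP aluminium fluoride complex binding bead-coupled RGS8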
RGS-Gao: regulators of human RGS4-Galphao interaction; shares compounds with RGS16-Gao; multiplexed bead flow cytometry, RGS–Galpha-o binding; RGS4–Galpha-o binding response, % at 10 µM; 1,600 compounds, 99% hits;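 note: fluorescently labeled Galpha-o bound to GDP with aluminium fluoride binding biotinylated RGS beads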
Biotin-avidin: interferes with biotinylated probe binding to avidin beads; inhibition, % at 10 µM; shares compounds with RGS16-Gao; 1,700 tested, under 10 active; streptavidin beads, fluorescein-biotin binding, flow cytometry;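 active = inhibition above 50%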;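 note: median green fluorescence of gated singlet beads compared with DMSO control wells; 0% = DMSO wells and 100% = complete loss of bead fluorescence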
RGS8-Gao confirm: confirmation of regulators of human RGS8-Galphao interaction; binding response (% of control), % at 10 µM; bead-based flow cytometry RGS8-Galphao binding, fluorescence; actives lie on both sides; shares compounds with RGS16-Gao; 1,700 compounds, 3% hits; in the data active = binding response below about 72% or above about 130%; inactive = in between;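 note: Galphao activated as GDP AlF4 complex before binding bead RGS8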
RGS7-Gao single: RGS7-Galphao interaction regulation, single point confirmation; shares compounds with RGS16-Gao; bead-based flow cytometry RGS7-Galphao binding; actives lie on both sides; response (percent of control binding), % at 10 µM; 1,700 compounds, 7.8% hits; AID 1837; in the data active = response below about 75% or above about 130%; inactive = in between;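 note: fluorescent Galphao activated with GDP and aluminum fluoride binding bead-coupled RGS7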
RGS16-Gao conf: confirmation of regulators of human RGS16-Galphao interaction; shares compounds with RGS16-Gao; bead-based flow cytometry, RGS16-Galphao binding; actives lie on both sides; response (% of control binding), % at 10 µM; 1,700 compounds, 4% hits; AID 1838; in the data active = response below about 74% or above about 130%; inactive = in between;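 note: Galphao activated as the GDP aluminium fluoride complex binding bead-coupled RGS16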
RGS4-Gao single: RGS4-Galphao interaction regulation, single point confirmation; RGS4-Galphao binding, multiplexed bead flow cytometry; actives lie on both sides; binding response (% of control), % at 10 µM; 1,700 compounds, 4% hits; shares compounds with RGS16-Gao; in the data active = binding response below about 74% or above about 130%; inactive = in between
RGS19-Gao conf: RGS19-Galphao interaction regulation, single point confirmation; bead-based flow cytometry RGS19-Galphao binding; actives lie on both sides; response (percent of control binding), % at 10 µM; AID 1841; shares compounds with RGS16-Gao; 1,700 compounds, 5% hits; in the data active = response below about 50% or above about 160%; inactive = in between;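 note: 100% = no compound control and 0% = blank background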
The depositor's hits bear a star; ? = inconclusive; / = no result given; [ ] = dose if it differs, or a comment. Unless noted, the rule behind the calls is not given here.

SMILES	RGS16-Gao	RGS7-Gao reg	RGS4-Gao reg	Avidin bead fluor	GSH bead fluor	RGS8-Gao	Biotin-avidin	RGS8-Gao confirm	RGS7-Gao single	RGS16-Gao conf	RGS4-Gao single	RGS19-Gao conf	others
COc1ccc(-n2c(C)cc(-c3csc(N)n3)c2C)cc1	0.5*	-0.7*	12.9*	-5	8	12.7*	-1.5	98.1	100.0	99.0	100.4	107.3
C=CCNC(=S)NCc1cccnc1	276.2*[activator]	112.4	111.7	14	5	127.5	1.1	101.9	101.8	104.1	103.8	91.2	RGS-Gao=111.7*
NC(=O)CCC(NS(=O)(=O)c1ccc(Cl)cc1)C(=O)NCc1ccc(Cl)cc1 (stereo not drawn)	6.5*	84.8	89.5	6	6	70.2	0.1	110.5	112.0	113.8	109.4	132.7	RGS-Gao=89.5*
COc1ccc(O[C@H]2C=C[C@@H](c3ccccc3)O[C@@H]2COC(=O)CC/C(C)=N/O[C@@H](C)CN2CCCCc3nc(C)c(C)cc32)cc1	104.6	102.5	103.0	11	19	102.2	/	/	/	/	/	/
CC(=O)N1CC=C2C(C#N)=C(N)C(C#N)(C#N)C(CCc3ccccc3)C2C1 (stereo not drawn)	/	/	/	/	43	/	-2.1	98.0	99.6	100.8	100.0	93.6
O=C(/C=C/c1ccc([N+](=O)[O-])cc1)NCCSc1ccccc1	94.0	106.8	105.8	7	38	103.6	/	/	/	/	/	/
CC(CNCC1CCCO1)COc1ccccc1 (stereo not drawn)	174.7	108.2	112.6	3	35	122.8	/	/	/	/	/	/
CCOC(=O)C1=NN(c2cccc(C)c2)C2(S1)SC(C(C)=O)=C(C)N2c1ccccc1 (stereo not drawn)	/	/	/	/	50	/	1.3	106.1	83.4	105.6	91.8	54.9
Cc1ccc(C)c(CN2CCNC2=O)c1	7.9*	15.2*	20.3*	1	16	13.3*	-0.1	94.2	92.3	92.9	94.6	82.1
CC(C)(C)SCCNS(=O)(=O)c1ccc2ccccc2c1	104.0	99.0	101.4	9	31	100.0	/	/	/	/	/	/
C[n+]1cccc(C(=O)NCC2CCCO2)c1 (stereo not drawn)	308.0*[activator]	111.5	117.2	6	12	147.2*[activator]	0.1	99.4	101.3	100.4	100.9	98.2	RGS-Gao=117.2*
COc1ccc(N=C2SC(C(=O)Nc3ccc(C(=O)O)cc3)CC(=O)N2Cc2cccs2)cc1 (stereo not drawn)	99.0	?	100.3	6	/	98.8	/	/	/	/	/	/
COc1ccc(CN2CCC(C(=O)N3CCN(c4ccccc4F)CC3)CC2)cc1OC	183.9	141.3	134.6	25	25	141.3*[activator]	/	/	/	/	/	/	RGS-Gao=134.6*
COc1ccc(CCNC(=S)Nc2ccc(C(C)C)cc2)cc1	92.9	?	92.1	6	/	95.7	/	/	/	/	/	/
Cc1c(-c2n[nH]c(=S)n2-c2ccc(C(F)(F)F)cc2)nnn1-c1ccccc1	103.0	101.4	101.2	3	9	97.0	/	/	/	/	/	/
C=CCNS(=O)(=O)c1ccc2nsnc2c1	119.8	134.5	129.2	12	30	121.0	/	/	/	/	/	/
COC(=O)c1ccccc1NC(=O)c1ccc2c(c1)OCCO2	231.4*[activator]	137.2	134.1	15	52	131.3	1.0	98.5	94.2	97.1	100.0	86.7	RGS-Gao=134.1*
CCOc1ccc(C(=O)OC2CCN(C)CC2)cc1	116.9	101.3	102.7	7	14	108.1	/	/	/	/	/	/
O=[N+]([O-])c1ccc(OCc2cnc(Cl)s2)cc1	101.3	102.1	99.0	10	12	98.9	/	/	/	/	/	/
C=CCSc1nnc2c(n1)OC(c1ccccn1)N(C(C)=O)c1ccccc1-2 (stereo not drawn)	114.1	168.1*[activator]	122.1	215*	33	99.1	1.8	103.0	104.1	104.0	103.0	101.6	RGS-Gao=122.1*
Cc1ccc(N(C(=O)Nc2ccccc2)C2=NCCC2)cc1	54.0	?	44.2*	1	/	72.2	-1.0	97.9	46.8*	80.3	57.4*	83.6
O=C(NCc1nnc(SCC(=O)N2CCCC2)o1)c1ccco1	95.3	98.9	100.0	20	10	99.2	/	/	/	/	/	/
COC(=O)Cc1ccc(NC(=O)c2ccccc2Br)cc1	24.2*	?	32.8*	3	16	28.4*	0.2	98.5	98.3	99.7	97.5	99.0
CCOC(=O)c1ccc(N2C(=O)C(C)=C(C)C2=O)cc1	102.7	102.2	99.1	9	14	101.6	/	/	/	/	/	/
Cc1ccc2nc(-c3cccnc3)c(NC3CCCCC3)n2c1	203.3*[activator]	117.0	114.1	13	4	121.3	-1.3	107.0	104.1	109.8	104.3	119.5	RGS-Gao=114.1*
CCOC(=O)C1=C(c2ccccc2)N=C2SCC(=O)N2C1c1ccc(OCC)c(OCC)c1 (stereo not drawn)	107.4	98.9	100.0	8	6	105.7	/	/	/	/	/	/
O=C(NCCO)Nc1ccc2nc(-c3ccco3)c(-c3ccco3)nc2c1	17.5*	39.5*	66.2	-1	9	48.3*	/	/	/	/	/	/	RGS-Gao=66.2*
Cc1cccc(C(=O)OCC(=O)Nc2nccs2)c1	89.2	93.6	97.1	5	12	99.5	/	/	/	/	/	/
O=C(Nc1cccc(C(F)(F)F)c1)Oc1ccc(Cl)c2cccnc12	30.7	?	26.2*	0	/	54.6*	0.2	100.5	99.9	98.3	99.5	96.0
COC(=O)c1ccc(Oc2ccc3nncn3n2)cc1	87.9	95.0	96.9	17	12	95.2	/	/	/	/	/	/
